According to PubChem BioAssay:
Calls of active or inactive are those of the source.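 The calls were made as follows, unless noted: active = compound that reduces growth-factor-driven endothelial tube area in a mixed cell culture, no cutoff stated; inactive = the rest.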

Columns and labels:
[1] = stimulators of insulin release from INS-1E, primary screen, cell-based, 5 mM glucose, NPC library (AID 1117329;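 active = compound raises insulin release from rat beta cells at 5 mM glucose, no numeric limit stated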); conditions: rat INS-1E insulin secretion, at 10 µM, stronger effect = higher value
[2] = growth inhibition of GSK3B-pretreated HCT116 cells – cell-based, CellTiter-Glo, 0.2 to 20 µM (AID 1117336;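 active = compounds lowering colon cancer cell viability after pretreatment blocking the GSK3B kinase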); conditions: HCT116 viability after GSK3B inhibitor, at 20 µM, stronger effect = higher value
[3] = inhibition of endothelial tube formation, primary screen, imaging, VEGF stimulated, CD31 staining, tube area, NPC library (AID 1117340); conditions: VEGF-stimulated ADSC/ECFC co-culture, at 10 µM, stronger effect = higher value
[4] = GLP1 release stimulators, primary, NCI-H716, NPC library (AID 1117341;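 active = compound raises GLP1 secretion from the human gut endocrine cells, with no numeric limit stated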); conditions: NCI-H716 cells, at 10 µM, stronger effect = higher value
[5] = HCT116 colon cancer cell growth inhibition, primary screen, CellTiter-Glo luminescence, NPC library (AID 1117342;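 active = compounds that lower survival of HCT116 colon cancer cells in the luminescence readout, no numeric limit stated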); conditions: at 20 µM (top of the series)
[6] = reduced SW480 viability measured with CellTiter-Glo, NPC library, primary (AID 1117343;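 active = compounds that lower viability of the colon cancer cells in the luminescence readout, with no numeric limit stated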); conditions: CellTiter-Glo luminescence; at 20 µM (top of the series)
[7] = NPC library primary testing for decreased DLD-1 cell viability via CellTiter-Glo (AID 1117346;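 active = compounds that lower survival of DLD-1 colon cancer cells in the luminescence readout, no cutoff given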); conditions: DLD-1 viability, CellTiter-Glo luminescence; at 20 µM (top of the series)
[8] = biological target: 6-phosphogluconate dehydrogenase, decarboxylating (Homo sapiens) (UniProt P52209); assay: inhibition of human phosphogluconate dehydrogenase – biochemical, recombinant enzyme, NADPH absorbance, primary screen (AID 1159550;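 active = at least 20% inhibition of 6-phosphogluconate dehydrogenase activity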); conditions: recombinant 6PGD, NADPH absorbance 341 nm; at 10 µM; stronger effect = higher value
6-phosphogluconate dehydrogenase, decarboxylating (Homo sapiens), sequence (P52209 whole entry, looked up): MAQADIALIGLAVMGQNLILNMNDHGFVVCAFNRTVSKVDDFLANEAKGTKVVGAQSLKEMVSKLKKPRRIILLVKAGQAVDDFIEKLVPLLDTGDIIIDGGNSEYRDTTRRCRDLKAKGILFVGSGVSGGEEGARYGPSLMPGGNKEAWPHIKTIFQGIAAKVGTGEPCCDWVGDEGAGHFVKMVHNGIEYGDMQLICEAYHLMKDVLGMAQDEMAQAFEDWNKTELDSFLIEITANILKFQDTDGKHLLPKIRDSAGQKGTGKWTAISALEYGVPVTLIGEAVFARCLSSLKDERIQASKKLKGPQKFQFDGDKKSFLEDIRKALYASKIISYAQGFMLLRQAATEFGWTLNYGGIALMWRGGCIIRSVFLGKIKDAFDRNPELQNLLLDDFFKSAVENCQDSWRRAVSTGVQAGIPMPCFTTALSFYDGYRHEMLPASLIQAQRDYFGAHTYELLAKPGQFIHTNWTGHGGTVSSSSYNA

[9] = EMT-state selective cytotoxicity in co-culture – imaging, PC-3E GFP, TEM4-18 mCherry, primary screen (AID 1345086;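 active = compounds killing one labelled cell type while sparing the other, by normalised counts and ratio limits, not self-fluorescent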;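 as to all read-outs here: cells exposed to compound for 72 h before imaging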;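 as to red/green cell ratio (normalised): normalised mesenchymal count divided by normalised epithelial count so high means epithelial killing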); conditions: PC-3E GFP / TEM4-18 mCherry co-culture, imaging cell counts, at 1 µM; for red/green cell ratio (normalised): actives lie on both sides, counts scaled to control wells, 1 = unselective
[10] = measured here: epithelial PC-3E GFP cell survival
[11] = measured here: mesenchymal TEM4-18 mCherry cell survival

Structure (SMILES)	insulin secretion stimulation [1]	viability decrease [2]	tube area decrease [3]	GLP1 secretion stimulation [4]	inhibition of viability [5]	viability decrease (inhibition) [6]	viability decrease (inhibition) [7]	inhibition [8]	red/green cell ratio (normalised) [9]	normalised cell number [9, 10]	normalised cell number [9, 11]
COc1c2occc2c(OC)c2c(=O)cc(C)oc12	0.7% (inactive)	-6.4% (inactive)	21.8% (inactive)	5.9% (inactive)	-7.6% (inactive)	21.5% (inactive)	-0.4% (inactive)	1.04% (inactive)	0.89 (inactive)	1.07	0.95
CCN(CC)CCNC(=O)COc1ccc(OC)cc1	1.8% (inactive)	-5.3% (inactive)	-8.1% (inactive)	2.1% (inactive)	-18.7% (inactive)	22.1% (inactive)	-6.15% (inactive)	-14.6% (inactive)	1.07 (inactive)	1.11	1.18
Nc1ccc(S(=O)(=O)Nc2ccc(Cl)nn2)cc1	1% (inactive)	6.1% (inactive)	12.6% (inactive)	-1.5% (inactive)	-6.17% (inactive)	15.5% (inactive)	0.7% (inactive)	10.1% (inactive)	1.19 (inactive)	0.46	0.54
CCOc1ccc(Cc2nccc3cc(OCC)c(OCC)cc23)cc1OCC	1.2% (inactive)	-83% (inactive)	39.2% (inactive)	4.1% (inactive)	69.1% (active)	97.9% (active)	62.3% (active)	-5.46% (inactive)	0.88 (inactive)	1	0.88
O=C(O)CCCCC1CCSS1 (stereo not given)	-1.9% (inactive)	3.2% (inactive)	10.9% (inactive)	0.5% (inactive)	14.7% (inactive)	29.9% (inactive)	-0.7% (inactive)	14.8% (inactive)	0.99 (inactive)	0.91	0.9
COc1ccc(NS(=O)(=O)c2ccc(N)cc2)nn1	0.2% (inactive)	-9.5% (inactive)	14% (inactive)	0.3% (inactive)	-7.97% (inactive)	2.4% (inactive)	-8.6% (inactive)	-7.32% (inactive)	1.05 (inactive)	0.94	0.98
CN1C(C)(C)CCCC1(C)C	0.8% (inactive)	23.2% (inactive)	2.5% (inactive)	-2.3% (inactive)	-1.5% (inactive)	-25.5% (inactive)	-10.7% (inactive)	2.01% (inactive)	0.96 (inactive)	1.09	1.05
CN1Cc2c(N)cccc2C(c2ccccc2)C1 (stereo not given)	6.6% (inactive)	-9.2% (inactive)	3.2% (inactive)	0.3% (inactive)	10% (inactive)	25.6% (inactive)	4.2% (inactive)	5.71% (inactive)	0.78 (inactive)	1.16	0.9
Cc1ccc(C(C)C)cc2c(C)ccc1-2	-0.7% (inactive)	-28.6% (inactive)	15.5% (inactive)	-6.3% (inactive)	5.77% (inactive)	-9.4% (inactive)	-6.8% (inactive)	-19.1% (inactive)	0.74 (inactive)	1.25	0.92
CC(=O)Nc1c(I)cc(I)c(C(=O)O)c1I	0.6% (inactive)	-43.4% (inactive)	34.2% (inactive)	0.7% (inactive)	4.5% (inactive)	-4.3% (inactive)	0.1% (inactive)	-3.44% (inactive)	0.94 (inactive)	1.19	1.12
C=CCc1ccc(O)c(OC)c1	4.7% (inactive)	22.5% (inactive)	-3.7% (inactive)	2.4% (inactive)	3.77% (inactive)	-11.7% (inactive)	-4.6% (inactive)	-3.83% (inactive)	1.2 (inactive)	0.95	1.13
CC(=O)Oc1cccc(O)c1	2.6% (inactive)	0.4% (inactive)	20.9% (inactive)	1.4% (inactive)	3.03% (inactive)	29.4% (inactive)	-7.4% (inactive)	8.3% (inactive)	1.21 (inactive)	1.1	1.33
CCN(CC)CCNC(=O)c1cc(S(C)(=O)=O)ccc1OC	0.1% (inactive)	-23.6% (inactive)	12% (inactive)	0.7% (inactive)	1.13% (inactive)	10.9% (inactive)	-4.3% (inactive)	-8.37% (inactive)	1.26 (inactive)	0.93	1.16
COc1ccccc1OCC(O)CO (stereo not given)	-0.3% (inactive)	-2.1% (inactive)	-23.8% (inactive)	1.3% (inactive)	-1.2% (inactive)	17.6% (inactive)	-4.85% (inactive)	12.6% (inactive)	1.05 (inactive)	1.11	1.17
O=C(O)CCNC(=O)c1ccccc1	-1% (inactive)	6.3% (inactive)	-2% (inactive)	-0.3% (inactive)	-7.2% (inactive)	-1.3% (inactive)	6.4% (inactive)	2.23% (inactive)	0.71 (inactive)	1.22	0.87
